This is a sample that favours compounds with a hit; in the whole collection about 2.3% have one here.
ERp5 inh = inhibitors of human ERp5 | Q15084 | ERp5 insulin aggregation, absorbance 650 nm, 90 min | inhibition, % at 9.99 µM | hit rate 0.05% among 350,000 | AID 651711;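 active = mean replicate inhibition above about 25%, with every replicate also reaching it, limit read from the data, passing the limit was not always enough; inconclusive = only one of those two criteria met; inactive = neither criterion met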
Target sequence (Q15084 whole entry, looked up): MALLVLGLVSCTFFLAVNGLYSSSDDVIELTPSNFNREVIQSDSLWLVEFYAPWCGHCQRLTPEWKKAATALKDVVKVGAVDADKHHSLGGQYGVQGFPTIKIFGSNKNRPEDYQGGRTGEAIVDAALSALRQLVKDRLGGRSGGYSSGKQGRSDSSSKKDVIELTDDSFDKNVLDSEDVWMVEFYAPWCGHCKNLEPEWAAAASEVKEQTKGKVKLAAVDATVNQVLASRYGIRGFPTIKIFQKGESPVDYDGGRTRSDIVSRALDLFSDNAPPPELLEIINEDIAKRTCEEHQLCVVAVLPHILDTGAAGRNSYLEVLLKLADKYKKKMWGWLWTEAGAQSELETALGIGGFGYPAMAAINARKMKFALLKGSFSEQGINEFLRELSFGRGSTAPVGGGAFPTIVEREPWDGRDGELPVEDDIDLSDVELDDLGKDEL
Rtt109 Vps75 = inhibitors of Candida albicans Rtt109/Vps75 histone acetyltransferase; AID 540336; Q5AAJ8; purified Rtt109/Vps75, ThioGlo CoA-SH fluorescence, 4 h; inhibition, % at 34.9 µM; hit rate 0.16% among 330,000;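 active = inhibition of at least 50% in every replicate; inconclusive = best replicate reaches 50% inhibition but some replicates fall short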
SIRT5 inh = inhibitors of human sirtuin-5 desuccinylase | hit rate 1.1% among 330,000 | inhibition, % at 15 µM | AID 652115 | Purified SirT5, succinyl-peptide AMC, trypsin-coupled fluorescence; in the data active = inhibition above about 15%; inconclusive = no clear call, values can overlap the other calls
DENV2 CPE rescue = protects cells from dengue virus 2 cytopathic effect; hit rate 1.7% among 350,000; AID 651640; DENV2-infected cells, cytopathic effect rescue, plate reader; CPE inhibition, % at 9.99 µM; in the data active = CPE inhibition above about 20%, passing the limit was not always enough; inconclusive = no clear call, values can overlap the other calls; tested in BHK-21 cells;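 note: 0% = median of neutral control wells and 100% = median of positive control wells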
PDI turbidity = PDI (human) enzyme inhibition. AID 588391. inhibition, % at 10 µM. hit rate 0.052% among 350,000. P07237. PDI insulin aggregation turbidity, A650, 90 min;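 active = mean inhibition across replicates of 30% or more, whatever share of single replicates reach that level; inconclusive = mean inhibition below 30% while every single replicate reaches 30%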
Starred values were filed as active, the others as inactive; ? = inconclusive; . = no result shown.

SMILES	ERp5 inh	Rtt109 Vps75	SIRT5 inh	DENV2 CPE rescue	PDI turbidity
C[C@H](CO)N1C[C@H](C)[C@@H](CN(C)Cc2ccc3c(c2)OCO3)Oc2ccc(NS(=O)(=O)c3ccc(Cl)cc3)cc2CC1=O	0	.	18*	6	.
COCC(=O)Nc1ccc2c(c1)C(=O)N(C)C[C@H](OC)[C@H](C)CN(Cc1cccc(F)c1)[C@@H](C)CO2	-3	.	1	12	.
O=C1Nc2ccccc2SC1c1ccccc1 (configuration not stated)	5	6	-6	25*	2
C[C@H]1CN([C@@H](C)CO)C(=O)c2ccccc2-c2ccccc2CO[C@H]1CN(C)Cc1ccc(F)cc1	-4	.	23*	0	.
C[C@H]1CCCCO[C@@H](CN(C)S(=O)(=O)c2cccs2)[C@@H](C)CN([C@@H](C)CO)C(=O)c2cc(NC(=O)C3CCCCC3)ccc2O1	-6	.	5	3	.
O=C(Nc1ccc2c(c1)OCO2)N[C@@H]1CC[C@@H](CCNC(=O)C2CCOCC2)O[C@H]1CO	-3	.	-3	1	.
CCOC(=O)c1ccc(NC(=O)c2nc[nH]c2C(=O)NC[C@H](C)O)cc1	1	.	1	80*	3
CC(C)NC(=O)N(C)C[C@H]1OCCCC[C@H](C)Oc2ccc(NC(=O)c3ccccc3)cc2C(=O)N([C@@H](C)CO)C[C@@H]1C	-1	.	5	.	.
CCOC(=O)c1ccc(NC(=O)c2nc[nH]c2C(=O)NC[C@@H](C)O)cc1	6	.	4	-1	5
CC(C)NC(=O)N[C@H]1CC[C@@H](CCNS(=O)(=O)c2ccc(F)cc2)O[C@@H]1CO	-2	.	-2	4	.
Cc1ccc(NC(=O)CN(C)CC(=O)Nc2cccc(F)c2)cc1S(=O)(=O)N1CCCCCC1	1	14	-4	-2	-3
Cc1oc2ccc(NS(=O)(=O)c3ccccc3)cc2c1C(=O)Nc1ccccc1	2	.	21*	4	8
CSc1c(SCc2ccccc2)cnn(-c2ccccc2)c1=O	.	58*	.	.	6
CCN(CC)c1ccc(NC(=O)/C=C\c2ccccc2Cl)cc1	.	2	.	.	-4
Cc1c(C(=O)OC(C)C)sc(N)c1C(=O)OC(C)C	2	-4	2	48*	8
CS(=O)(=O)N1CCc2cc(C(=O)N3CCN(c4ccc(F)cc4)CC3)ccc21	-8	14	-1	5	8
COCC(=O)N1CC[C@@H]2[C@H](CO)Nc3ccc(-c4cccc(C#N)c4)cc3[C@@H]21	10	.	-1	44*	.
N#C[C@@H]1[C@@H](c2ccccc2C2=CCCCC2)[C@H](CO)N1C(=O)NC1CCCC1	-3	.	7	73*	.
CN1CCN(C(=O)c2cc3sc4ccccc4c3s2)CC1	-6	-14	-5	43*	-3
CC(C)NC(=O)N1[C@@H](C#N)[C@H](c2ccc(C#CC3CCCCC3)cc2)[C@@H]1CO	6	.	0	0	.
C[C@H]1CCCCO[C@H](CN(C)S(=O)(=O)c2ccc(F)cc2)[C@@H](C)CN([C@@H](C)CO)C(=O)c2cc(NC(=O)c3ccccc3)ccc2O1	-2	.	8	4	.
CO[C@H]1CN(C)C(=O)c2cc(NS(=O)(=O)c3ccccc3F)ccc2OC[C@H](C)NC[C@H]1C	-17	.	2	-8	.
COc1cccc(-c2ccc([C@H]3[C@H]4CN(C(=O)c5ccc(F)cc5)CCCCN4[C@H]3CO)cc2)c1	-1	.	3	11	.
COc1ccc(S(=O)(=O)Nc2ccc3c(c2)C(=O)N([C@@H](C)CO)C[C@H](C)[C@@H](CN(C)C(=O)Cc2ccccc2)OCCCC[C@@H](C)O3)cc1	-1	.	6	26*	.
Fc1ccccc1-c1csc(-c2cccnc2)n1	-4	17	.	5	1
SMILES	ERp5 inh	Rtt109 Vps75	SIRT5 inh	DENV2 CPE rescue	PDI turbidity
CCOc1ccc(CCN2C(=S)N([C@@H](CC(C)C)CN3CCCC3CN3C(=S)NC[C@@H]3Cc3ccc(O)cc3)C[C@@H]2Cc2ccccc2)cc1 (some centres not stated)	3	3	-3	-11	4
CCC(=O)N1CCN(c2ccc(NC(=O)COc3cccc(C)c3C)cc2)CC1	4	-1	2	9	15
COc1ccc(CN(C)C[C@@H]2Oc3ccc(NC(=O)Nc4ccc5c(c4)OCO5)cc3C(=O)N([C@@H](C)CO)C[C@@H]2C)cc1	2	.	5	4	.
COCC(=O)N1CCCCN2[C@H](CO)[C@@H](c3ccc(-c4ccccc4)cc3)[C@H]2C1	-2	.	1	40*	.
COc1ccc(CN(C)C[C@@H]2Oc3c(NC(=O)c4cc(C)nn4C)cccc3C(=O)N([C@@H](C)CO)C[C@H]2C)cc1	-7	.	3	-8	.
Nc1c(Cl)cc(C2=NCCn3nc4ccccc4c32)cc1Cl	-3	3	.	22*	-4
C[C@H](CO)N1C[C@H](C)[C@H](CN(C)S(=O)(=O)c2ccc(Cl)cc2)Oc2c(NS(=O)(=O)c3cn(C)cn3)cccc2C1=O	-3	.	6	-4	.
C[C@@H]1CN([C@@H](C)CO)C(=O)c2cc(C#Cc3cccc(F)c3)cnc2O[C@@H]1CN(C)C(=O)C1CCC1	1	.	1	87*	.
O=C(C1CC1)N1C[C@@H]2[C@H](c3ccccc31)[C@@H](CO)N2C(=O)Nc1cccc(F)c1	1	.	1	6	.
COc1cc(/C=C2/NC(=O)NC2=O)cc(Br)c1OCc1ccc(C(=O)O)cc1	0	-2	15*	1	-1
COc1ccccc1-c1cnc2c(c1)C(=O)N([C@H](C)CO)C[C@@H](C)[C@H](CN(C)Cc1cccnc1)O2	2	.	-1	26*	.
COc1ccc(C(=O)NC2CC3CCCC(C2)N3Cc2ccccc2)c(OC)c1 (configuration not stated)	1	9	24*	-5	2
O=C(c1cccc(-c2cccc3nccn23)c1)N1CCOCC1	-2	.	.	33*	-1
CO/N=C/C(c1ccc(Cl)nc1)S(=O)(=O)c1ccccc1 (configuration not stated)	1	3	21*	-8	-10
Cc1oc(-c2ccc(-c3ccccc3)cc2)nc1CN(C)C1CCOC1 (configuration not stated)	-3	7	18*	-4	-8
CS(=O)(=O)N(Cc1ccco1)Cc1ccccc1Cl	2	4	0	.	5
CNC[C@H]1Oc2ccc(NC(=O)C3CCCCC3)cc2CC(=O)N([C@H](C)CO)C[C@H]1C	13	.	0	-2	.
C[C@@H]1CN([C@@H](C)CO)C(=O)Cc2cc(NC(=O)CCCCCC(=O)Nc3ccccc3N)ccc2O[C@@H]1CN(C)Cc1ccccc1	-3	.	-3	2	.

Bioassay records as filed in PubChem.
